# Measurements: PubChem BioAssay
# Values joined by “and” are separate entries in the source; they are usually repeats but may differ in a detail not shown here. Equal values may be shown once. Active and inactive are the calls of the source. Unless noted, the rule behind the calls is not given here.
# Legend:
# [1] = system: Aerobactin synthetase IucA (Klebsiella pneumoniae); assay: inhibition of K. pneumoniae IucA enzyme – biochemical, Tocris library, absorbance (AID 1345561); details: purified IucA enzyme assay, absorbance (OD) read-out; stronger effect = lower value;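 tested at 8 µM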;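 note: 100% = enzyme without compound and 0% = no enzyme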
# [2] = MELAS cybrid and Rieske KO viability enhancers – cell-based, MELAS cybrids, Rieske KO mouse fibroblasts, CellTiter-Glo, primary screen (AID 1508586;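 active = mean z-score across replicates of 1.96 or higher in either the MELAS or the Rieske mutant cell line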;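 note: z relative to plate mean and SD of compound and empty wells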); details: low glucose
# [3] = galactose survival enhancers in mitochondrial complex I cybrids – cell-based, galactose medium, ATP luminescence, primary screen (AID 1645843;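 active = z-score of at least 1.8 in each of two replicates, scored against plate mean and spread of sample wells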;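 note: positive z means more ATP and so rescue of galactose-driven cybrid death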); details: complex I mutant cybrid cells, 72 h, stronger effect = higher value
# [4] = system: Hepatitis C virus NS3 helicase; assay: blockers of NS3h binding to ssDNA – biochemical, fluorescence polarization, LOPAC1280 library, primary screen (AID 687035; in the data active = inhibition above about 37%); details: Purified HCV NS3 helicase, Cy5-dT15 ssDNA binding fluorescence polarization; stronger effect = higher value; concentration not given here
# [5] = compounds altering Cy5-DNA-NS3h complex signal – biochemical, LOPAC1280, artefact control for HCV NS3 helicase inhibitor project (AID 687037); details: Cy5-DNA-NS3h complex fluorescence interference counterscreen
# [6] = viability loss with induced miR-34 in A549 – imaging, A549 dox-inducible miR-34, nuclei and caspase counts, primary screen (AID 1347080;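 active = compounds whose cell count with miR-34 switched on is under 0.7 times the count with it off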); details: A549 miR-34 inducible, Hoechst nuclei count, 48 h
# [7] = compounds altering circadian rhythm period length – cell-based, LOPAC library, luminescence reporter (AID 2774); details: circadian reporter cells, at 7 µM, actives lie on both sides;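 note: values are relative to mean of DMSO wells on each plate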
# [8] = P. berghei load reduction in hepatocytes – cell-based, HepG2, luciferase luminescence, HepG2 viability, primary screen (AID 624349; in the data active = parasite load remaining mostly below about 12%, no sharp cut-off; inactive = mostly above about 10%;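 note: 100% = mean of DMSO negative control wells on the same plate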); details: P. berghei liver stage in HepG2, luciferase luminescence, concentration not given here; parasite load remaining: stronger effect = lower value; viability: measured here: HepG2 viability without parasites
# [9] = signal quenchers or enhancers, Cy5 substrate/SSB – biochemical, NIH Clinical Collection, E. coli SSB, artefact control for HCV NS3 helicase inhibitor project (AID 743268); details: Cy5-oligo bound E. coli SSB, fluorescence interference
# [10] = system: Hepatitis C virus NS3 helicase; assay: blockers of NS3h binding to DNA – biochemical, fluorescence polarization, NIH Clinical Collection, primary screen (AID 743270); details: NS3 helicase binding to Cy5-dT15 DNA, stronger effect = higher value, concentration not given here
# [11] = target: Single-stranded DNA-binding protein (Escherichia coli (strain K12)) (UniProt P0AGE0); assay: SSB-ssDNA binding inhibitors – biochemical, fluorescence polarization, NIH Clinical Collection, counter-screen for HCV NS3 helicase inhibitor project (AID 743271; in the data active = inhibition above about 28%); details: E. coli SSB-DNA binding, stronger effect = higher value, concentration not given here
# [12] = compounds distorting NS3 helicase fluorescence signal – biochemical, NIH Clinical Collection, artefact control for HCV NS3 helicase inhibitor project (AID 743272); details: fluorescence interference counterscreen, HCV NS3 helicase assay; stronger effect = lower value;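 note: HCV NS3 helicase with a Cy5 labelled single stranded DNA probe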
# [13] = system: Aerobactin synthetase IucA (Klebsiella pneumoniae hvKP1); assay: IucA enzyme inhibition, primary screen, biochemical, Spectrum library (AID 1346200); details: malachite green pyrophosphate, A620, at 8 µM, stronger effect = lower value;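 note: 100% = wells without compound and 0% = wells lacking enzyme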
# [14] = stronger effect = lower value, cell number ratio, induced over uninduced
# [15] = measured here: relative caspase fold change +Dox/-Dox
# [16] = measured here: total cells with miR-34 induction, stronger effect = lower value
# [17] = measured here: total cells without miR-34 induction
smiles,measurement,setting,value
Cc1cccc(C(C)c2cnc[nH]2)c1C (centres undefined),remaining activity,[1],123% (inactive)
same,z-score,"[2]; MELAS cybrid survival, CellTiter-Glo 48 h, stronger effect = higher value",0.00954 (inactive) and -0.104 (inactive) and -0.218 (inactive)
same,z-score,"[2]; Rieske KO mouse fibroblast survival, CellTiter-Glo 72 h",0.0551 and -0.0823 and -0.0306
same,z-score,[3],-0.255 (inactive)
COc1ccc2c(c1)c(CCN1CCOCC1)c(C)n2C(=O)c1cccc(Cl)c1Cl,inhibition,[4],-1% (inactive)
same,fluorescence ratio (interference),[5],1.1 (inactive)
same,remaining activity,[1],101% (inactive)
same,fold change,[6]; [14],0.915 (inactive)
same,fold change,[6]; [15],1.25
same,cell count,[6]; [16],6500
same,cell count,[6]; [17],7100
same,z-score,[3],-0.005 (inactive)
O=C(O)CCC(CP(=O)(O)O)C(=O)O (centres undefined),remaining activity,[1],113% (inactive)
same,fold change,[6]; [14],0.917 (inactive)
same,fold change,[6]; [15],0.521
same,cell count,[6]; [16],9040
same,cell count,[6]; [17],9860
same,z-score,[3],-0.22 (inactive)
O=C1/C(=C/c2ccccc2)C[C@@]2(O)C3Cc4ccc(O)c5c4[C@@]2(CCN3CC2CC2)[C@H]1O5,remaining activity,[1],97.5% (inactive)
same,fold change,[6]; stronger effect = lower value,1.1 (inactive)
same,fold change,[6]; [15],0.83
same,cell count,[6]; [16],919
same,cell count,[6]; [17],833
same,z-score,[3],-1.12 (inactive)
CN1C2CCC1CC(OC(c1ccccc1)c1ccc(Cl)cc1)C2 (centres undefined),period change,[7],0.035 h (inactive)
same,remaining activity,[1],92.9% (inactive)
same,fold change,[6]; [14],0.909 (inactive)
same,fold change,[6]; [15],1.16
same,cell count,[6]; [16],4530
same,cell count,[6]; [17],4990
same,z-score,[3],-1.1 (inactive)
c1ccc(CCCCN2CCC(c3ccccc3)CC2)cc1,remaining activity,[1],90.6% (inactive)
same,fold change,[6]; [14],0.976 (inactive)
same,fold change,[6]; [15],1.02
same,cell count,[6]; [16],8670
same,cell count,[6]; [17],8890
same,z-score,[3],0.375 (inactive)
Fc1ccc(C(OCCN2CCN(C/C=C/c3ccccc3)CC2)c2ccc(F)cc2)cc1,remaining activity,[1],116% (inactive)
same,fold change,[6]; [14],0.843 (inactive)
same,fold change,[6]; [15],1.03
same,cell count,[6]; [16],2280
same,cell count,[6]; [17],2710
same,z-score,[3],-1.23 (inactive)
Oc1ccc2c3c1O[C@H]1c4[nH]c5ccccc5c4C[C@@]4(O)C(C2)N(CC2CC2)CC[C@]314,parasite load remaining,[8],46.5% (inactive)
same,viability,[8],62.3%
same,fluorescence ratio,[9],0.91 (inactive)
same,inhibition,[10],-1.19% (inactive)
same,inhibition,[11],-0.1% (inactive)
same,fluorescence ratio,[12],0.89 (inactive)
same,remaining activity,[1],101% (inactive)
same,fold change,[6]; stronger effect = lower value,1.03 (inactive)
same,fold change,[6]; [15],0.989
same,cell count,[6]; [16],8920
same,cell count,[6]; [17],8700
same,z-score,[3],0.53 (inactive)
C[C@H](NC[C@H](O)CP(=O)(O)CC1CCCCC1)c1ccc(Cl)c(Cl)c1,remaining activity,[1],121% (inactive)
same,fold change,[6]; [14],0.971 (inactive)
same,fold change,[6]; [15],0.73
same,cell count,[6]; [16],10100
same,cell count,[6]; [17],10400
same,z-score,[3],0.2 (inactive)
CC(C)(Cc1c[nH]c2ccc(Cl)cc12)NCCOc1ccccc1OCC1CC1,remaining activity,[1],119% (inactive)
same,fold change,[6]; [14],0.921 (inactive)
same,fold change,[6]; [15],1.09
same,cell count,[6]; [16],226
same,cell count,[6]; [17],246
same,z-score,[3],-1.23 (inactive)
C(=C\c1ccccc1)/CN1CCN(CCOC(c2ccccc2)c2ccccc2)CC1,remaining activity,[1],119% (inactive)
same,fold change,[6]; [14],0.938 (inactive)
same,fold change,[6]; [15],0.604
same,cell count,[6]; [16],5420
same,cell count,[6]; [17],5780
same,z-score,[3],-1.21 (inactive)
S=C=Nc1cccc(C2(N3CCCCC3)CCCCC2)c1,period change,[7],0.05 h (inactive)
same,remaining activity,[1],122% (inactive)
same,fold change,[6]; [14],0.942 (inactive)
same,fold change,[6]; [15],0.732
same,cell count,[6]; [16],9100
same,cell count,[6]; [17],9670
same,z-score,[3],0.62 (inactive)
C=C(C)CN1CC[C@]23c4c5ccc(O)c4O[C@H]2c2[nH]c4ccccc4c2C[C@@]3(O)C1C5,parasite load remaining,[8],2.83% (inactive)
same,viability,[8],29.3%
same,fluorescence ratio,[9],0.95 (inactive)
same,inhibition,[10],-1.97% (inactive)
same,inhibition,[11],1.97% (inactive)
same,fluorescence ratio,[12],0.93 (inactive)
same,remaining activity,[1],92% (inactive)
same,fold change,[6]; stronger effect = lower value,0.859 (inactive)
same,fold change,[6]; [15],0.814
same,cell count,[6]; [16],5020
same,cell count,[6]; [17],5850
same,z-score,[3],-0.785 (inactive)
CCc1cccc(CC)c1NC1=NCCN1,remaining activity,[1],115% (inactive)
same,fold change,[6]; [14],0.952 (inactive)
same,fold change,[6]; [15],1.79
same,cell count,[6]; [16],8430
same,cell count,[6]; [17],8850
same,z-score,[3],-0.02 (inactive)
O=C1Nc2cc(Cl)c(Cl)cc2N2CCNCC12 (centres undefined),remaining activity,[1],125% (inactive)
same,fold change,[6]; [14],0.949 (inactive)
same,fold change,[6]; [15],0.693
same,cell count,[6]; [16],8510
same,cell count,[6]; [17],8970
same,z-score,[3],-0.265 (inactive)
Cc1nnc2ccc(-c3cccc(C(F)(F)F)c3)nn12,remaining activity,[1],126% (inactive)
same,fold change,[6]; stronger effect = lower value,0.912 (inactive)
same,fold change,[6]; [15],0.497
same,cell count,[6]; [16],9060
same,cell count,[6]; [17],9940
same,z-score,[3],0.155 (inactive)
CN1C2CCC1CC(OC(c1ccc(F)cc1)c1ccc(F)cc1)C2 (centres undefined),remaining activity,[1],99.4% (inactive)
same,fold change,[6]; [14],1.03 (inactive)
same,fold change,[6]; [15],1.19
same,cell count,[6]; [16],7710
same,cell count,[6]; [17],7460
same,z-score,[3],-0.46 (inactive)
Oc1ccc2c3c1O[C@H]1c4oc5ccccc5c4C[C@@]4(O)C(C2)N(CC2CC2)CC[C@]314,remaining activity,[1],104% (inactive)
same,fold change,[6]; stronger effect = lower value,0.944 (inactive)
same,fold change,[6]; [15],0.874
same,cell count,[6]; [16],9060
same,cell count,[6]; [17],9600
same,z-score,[3],-0.325 (inactive)
CCN(CC)CCO[C@H]1CC[C@@]2(C)C(=CC[C@@H]3[C@@H]2CC[C@]2(C)C(=O)CC[C@@H]32)C1,remaining activity,[1],113% (inactive)
same,fold change,[6]; [14],0.896 (inactive) and 0.878 (inactive)
same,fold change,[6]; [15],0.558 and 0.739
same,cell count,[6]; [16],5320 and 6330
same,cell count,[6]; [17],5930 and 7220
same,z-score,[3],-0.79 (inactive)
Oc1c(I)cc(Cl)c2cccnc12,activity remaining,[13],126% (inactive)
CC1=C(/C=C/C(C)=C/C=C/C(C)=C/C=C/C=C(C)/C=C/C=C(C)/C=C/C2=C(C)C(=O)C(O)CC2(C)C)C(C)(C)CC(O)C1=O (centres undefined),activity remaining,[13],109% (inactive)
N.N.O=C(O)C1(C(=O)O)CCC1.[Pt],activity remaining,[13],94.6% (inactive)
CC1(C)O[C@@H]2CC3C4CCC5=CC(=O)CCC5(C)C4(F)C(O)CC3(C)[C@]2(C(=O)CCl)O1 (some centres undefined),activity remaining,[13],93.6% (inactive)
CC(=O)S[C@@H]1CC2=CC(=O)CC[C@]2(C)[C@H]2CC[C@@]3(C)[C@@H](CC[C@@]34CCC(=O)O4)C12 (some centres undefined),activity remaining,[13],106% (inactive)
C/C=C(/C)C(=O)O[C@H]1CC[C@@]2(C)[C@@H]3CC[C@H]4[C@]5(O)C[C@H](O)[C@@]6(O)[C@@H](CN7C[C@@H](C)CC[C@H]7[C@@]6(C)O)[C@]5(O)C[C@@]42OC13O,activity remaining,[13],103% (inactive)
COc1ccc(-c2coc3cc(OC)cc(OC)c3c2=O)cc1,activity remaining,[13],103% (inactive)
CCc1cc(C(N)=S)ccn1,activity remaining,[13],105% (inactive)
COc1cc(O)c(C(=O)/C=C/c2ccccc2)c(OC)c1,activity remaining,[13],119% (inactive)
CC(C)(S)C(N)C(=O)O (centres undefined),activity remaining,[13],128% (inactive)
Nc1ccc(S(=O)(=O)Nc2nccs2)cc1,activity remaining,[13],101% (inactive)
